# Data from PubChem BioAssay (NCATS).
# Results filed as inconclusive are left out. A call without a number means that no potency is given here. The source made the active and inactive calls. The call rests on the fitted dose curve; in most records, active means well fitted cell-killing curve with a large enough effect; inconclusive means small, poorly fitted or top-dose-only effect, or effect the other way; inactive means no such curve, though single readings can be large or run the other way.
# Experiment: Quantitative highthroughput screen to assess conditional lethalithy of NOMO1 cells grown in Human Plasma-Like Medium with dialyzed fetal bovine serum (HPLM+ds) (AID 1963878); further: nearly all actives have a fitted effect of over 35% in size
# Conditions: NOMO1 AML cells in HPLM+ds, CellTiter-Glo viability, 48 h; series mostly up to 45.8 µM
# Source text: Assay Provider: Jason Cantor Ph.D.
# Department of Biochemistry
# University of Wisconsin-Madison, Madison, WI, USA
# Chemical screening studies have identified drug sensitivities across hundreds of cancer cell lines but most putative therapeutics fail to translate. Discovery and development of drug candidates in models that more accurately reflect nutrient levels in human blood is a major challenge. Here we performed high-throughput screens in conventional versus Human Plasma-Like Medium (HPLM) to identify compounds that were "missed" when screening using the artificial culture condition. Sets of conditional anticancer compounds spanned phases of clinical development and included non-oncology drugs were assessed. […] We also traced conditional phenotypes for several chemotherapeutics to availability of HPLM-specific metabolites and confirmed others for compounds whose reported targets are encoded by nonessential genes. Our findings establish generalizable strategies for exploiting conditional lethality in HPLM to reveal therapeutic candidates and mechanisms of action in cancer cells.
# Described herein are the results of each viability screens against three cell lines: NOMO1 (an acute myeloid leukemia cell line); P12-Ichikawa (a T-cell acute lymphoblastic leukemia); and SEM (a B-cell ALL). Each assay was screened using 3 different cell culture media: homemade human plasma-Like medium with 10% dialyzed fetal bovine serum (HPLM+ds); RPMI1640 with 10% untreated FBS and 5mM glucose (RPMI+s); and RPMI1640 with 10% dialyzed fetal bovine serum and 5 mM glucose (RPMI+ds).
# PROTOCOL TABLE (as described by Inglese J, Shamu CE and Guy RK. 2007)
# SEQUENCE No. (e.g., 1, 2, 3, etc.); […] (e.g., Cells, Incubation, Reagent, etc.); VALUE and DESCRIPTION.
# 1; Cells; 5 uL; white, solid bottom 1536-well Greiner assay plate.
# 2; Compounds; 23 nL; Kalypsis pin tool (Wako USA) equipped with a 1536-well pin head to transfer to the assay plates.
# 3; Incubation; 48 hours; 37C incubation.
# 4; Reagent; 3 uL; CellTiter Glo (Promega).
# 5; Incubation; 5 min, room temperature
# 6; Detection; Luminescence, Viewlux PerkinElmer.
# NOTES (numbers refer to Sequence numbers above)
# 1. Briefly, 5 ul of cell reagent was dispensed using a Multidrop Combi Dispenser. The NOMO1 and SEM cells were plated at 500 cells/well and the P12-Ichikawa line at 1000 cells/well.
# 2. After seeding the cells, 23 nL of MIPE 4.1 library compounds (in DMSO) were added to each plate using a Kalypsys 1536 Pintool dispenser. Bortezomib at final concentration of […] and DMSO were added to each plate as positive and negative controls respectively. For each screen, MIPE 4.1 compounds were added over an eleven-point concentration range […] in 3-fold dilutions.
# 3. Each plate was covered with a stainless steel gasketed lid to prevent evaporation and incubated for 48 hour at 37C, 95% relative humidity, and 5% CO2.
# 4-5. Three microliter CellTilter-GloTM luminescent substrate mix (Promega) reagent was added to the assay plate and incubated at room temperature for 5 min.
# 6. The luminescence signal was measured using a ViewLux (PerkinElmer) multiplate reader with a 2 second exposure time per plate. Data for each compound were normalized as percent viability such that measurements for DMSO and the empty well controls in each plate were defined as 100% and 0%, respectively.
# Potency means the concentration at half of the fitted maximal effect.
row,SMILES,Potency
1,Cc1cnn(C)c1C(=O)Nc1cc(Nc2ccc3c(C=Cc4ccccn4)n[nH]c3c2)ccc1F,16.6 µM (active)
2,Cc1nc(N)sc1-c1ccnc(Nc2ccc(N3CCOCC3)cc2)n1,4.18 µM (active)
3,Cc1ccnc(NS(=O)(=O)c2ccc(NC(=O)Nc3ccc(S(=O)(=O)Nc4nccc(C)n4)cc3)cc2)n1,0.118 µM (active)
4,OC(Cn1cncn1)(Cn1cncn1)c1ccc(F)cc1F,inactive
5,COc1cccc(-c2cc(=O)c3ccccc3o2)c1N,inactive
6,COc1cc(C[C@@H](CO)[C@H](CO)Cc2ccc(O)c(OC)c2)ccc1O,inactive
7,COC(=O)C[C@](O)(CCCC(C)(C)O)C(=O)O[C@@H]1C(OC)=C[C@]23CCCN2CCc2cc4c(cc2[C@H]13)OCO4,inactive
8,CCOC(=O)C=C[C@H](C[C@@H]1CCNC1=O)NC(=O)[C@@H](CC(=O)[C@@H](NC(=O)c1cc(C)on1)C(C)C)Cc1ccc(F)cc1,inactive
9,C=CC(=O)Nc1cc2c(Nc3ccc(F)c(Cl)c3)ncnc2cc1OCCCN1CCOCC1,3.32 µM (active)
10,CC(=O)N1CCN(c2ccc(OCc3nn(C)c(C)c3-c3cccc4c(CCCOc5cccc6ccccc56)c(C(=O)O)n(Cc5cccnc5)c34)cc2)CC1,2.35 µM (active)
11,C=C1C(=CC=C2CCC[C@]3(C)[C@@H]([C@H](C)C=C[C@H](C)C(C)C)CC[C@@H]23)C[C@@H](O)C[C@@H]1O,8.33 µM (active)
12,CNc1nc(Nc2ccc(C(=O)N3CCOCC3)cc2OC)ncc1Cl,inactive
13,CCC(C)N(C)C(=O)c1cc2ccccc2c(-c2ccccc2Cl)n1 (stereo not given),inactive
14,O=C(N[C@@H](c1ccccc1)[C@@H]1CCCCN1)c1cccc(C(F)(F)F)c1Cl,inactive
15,COc1nc(C)nc(Cl)c1NC1=NCCN1,inactive
16,Cc1cc(-c2ncc(CC(=O)Nc3ccc(-c4cnccn4)cn3)cc2C)ccn1,inactive
17,OCc1ccc(-c2ccc(-c3ccc(CO)s3)o2)s1,inactive
18,CC(=O)OCC(=O)[C@@]1(O)[C@H](C)C[C@H]2[C@@H]3C=C(C)C4=Cc5c(cnn5-c5ccccc5)C[C@]4(C)[C@@H]3[C@@H](O)C[C@@]21C,inactive
19,COC(=O)[C@@H]1CC2=CC(=O)CC[C@]2(C)[C@@]23O[C@@H]2C[C@@]2(C)[C@H](CC[C@@]24CCC(=O)O4)[C@@H]13,inactive
20,CC(C)=CCCC(C)=CCCC(C)=CCCC(C)=CCCC(C)=CCCC(C)=CCCC(C)=CCCC(C)=CCCC(C)=CCO,inactive

row,SMILES,Potency
1,Cn1cc(CNCC2CCN(c3ncc(C(=O)NO)cn3)CC2)c2ccccc21,0.296 µM (active)
2,O=C1c2ccccc2-[n+]2ccc3c([nH]c4ccccc43)c21,5.26 µM (active)
3,Cc1[nH]c(=O)c(C#N)cc1-c1ccc2nccn2c1,inactive
4,C[Se]CCC(N)C(=O)O (stereo not given),inactive
5,O=c1cc(-c2ccccc2)oc2cc(O)cc(O)c12,23.5 µM (active)
6,O=C(O)C1CCCN(CCC=C(c2ccccc2)c2ccccc2)C1 (stereo not given),inactive
7,NC(=O)c1ccc(N(C(N)=O)c2c(F)cccc2F)nc1-c1ccc(F)cc1F,inactive
8,CC[C@H](C=C[C@@H](C)[C@H]1CC[C@H]2[C@@H]3CC=C4C[C@@H](O)CC[C@]4(C)[C@@H]3CC[C@]12C)C(C)C,7.24 µM (active)
9,COc1cc2c(Nc3ccc(Cl)c(Cl)c3F)ncnc2cc1OCC1C[C@@H]2CN(C)C[C@H]2C1,4.18 µM (active)
10,CCn1c(-c2nonc2N)nc2cnc(Oc3cccc(NC(=O)c4ccc(OCCN5CCOCC5)cc4)c3)cc21,inactive
11,C1COC(NC(C2CC2)C2CC2)=N1,inactive
12,COCCNCCCn1c(C(=O)CF)c(-c2ccc(C)cc2)c2c(N)ncnc21,inactive
13,Clc1ccc(COC(Cn2ccnc2)c2ccc(Cl)cc2Cl)cc1 (stereo not given),inactive
14,CC(C)(CO)[C@@H](O)C(=O)NCCC(=O)O,inactive
15,COC(=O)N[C@H](C(=O)N1CCC[C@@H]1c1ncc(-c2ccc(-c3ccc(-c4cnc([C@@H]5CCCN5C(=O)[C@@H](NC(=O)OC)C(C)C)[nH]4)cc3)cc2)[nH]1)C(C)C,inactive
16,CCOC(=O)C1=C(N)Oc2ccc(Br)cc2C1C(C#N)C(=O)OCC (stereo not given),inactive
17,CC(C)C(C)C=CC(C)C1CCC2C3=CC=C4CC(O)CCC4(C)C3CCC21C (stereo not given),inactive
18,O=C(O)c1cn(-c2ccc(F)cc2)c2cc(N3CCNCC3)c(F)cc2c1=O,inactive
19,N[C@@]1(C(=O)O)CS(=O)(=O)[C@H]2[C@H](C(=O)O)[C@H]21,inactive
20,CC(=O)Oc1ccccc1C(=O)O,inactive
